Source: the supplement of paper PMC8728848
Shown is part of a subset that was picked to be rich in the strongest signals.

Tests used:
Experiment in all cases: glycan array binding signal (z-score within array); higher = stronger binding
Conditions in all cases: glycan notation: IUPAC condensed, linker removed; mutation: K348A
Fuc(a1-2)Gal(b1-4)GlcNAc = biological target: Fuc(a1-2)Gal(b1-4)GlcNAc
How it was run: (§1)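 Glycan array data came from 3228 arrays in the Consortium for Functional Glycomics database, and only arrays with an available protein sequence were kept. Glycan names were put into IUPAC-condensed notation, and columns mapping to the same glycan were averaged. The binding signal is a within-array Z-score, averaged across arrays of one protein sequence run at different concentrations or buffers and across linkers. A negative Z-score can be read as non-binding.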

[1] = biological target: Fuc(a1-2)Gal(b1-4)[Fuc(a1-3)]GlcNAc(b1-3)Gal(b1-4)[Fuc(a1-3)]GlcNAc(b1-3)Gal(b1-4)[Fuc(a1-3)]GlcNAc
How it was run: as §1

[2] = biological target: Fuc(a1-2)[Gal(a1-3)]Gal(b1-4)[Fuc(a1-3)]GlcNAc
How it was run: as §1

[3] = biological target: Fuc(a1-2)[GalNAc(a1-4)]Gal(b1-4)GlcNAc
How it was run: as §1

Fuc(a1-3)GlcNAc = biological target: Fuc(a1-3)GlcNAc
How it was run: as §1

[4] = biological target: Fuc(a1-3)[Gal(b1-4)]GlcNAc(b1-2)Man(a1-3)[Fuc(a1-3)[Gal(b1-4)]GlcNAc(b1-2)Man(a1-6)]Man(b1-4)GlcNAc(b1-4)GlcNAc
How it was run: as §1

[5] = biological target: Fuc(a1-3)[Gal(b1-4)]GlcNAc(b1-4)Gal(b1-4)[Fuc(a1-3)]GlcNAc
How it was run: as §1

[6] = biological target: Fuc(a1-3)[Gal(b1-4)]GlcNAc6S
How it was run: as §1

[7] = biological target: Gal(b1-3)[Neu5Ac(b2-6)]GalNAc
How it was run: as §1

[8] = biological target: Gal(b1-4)GalNAc(a1-3)[Fuc(a1-2)]Gal(b1-4)GlcNAc
How it was run: as §1

[9] = biological target: Gal(b1-4)GlcNAc(b1-3)[Gal(b1-4)GlcNAc(b1-6)]Gal(b1-4)GlcNAc
How it was run: as §1

[10] = biological target: Gal(b1-4)GlcNAc(b1-6)GalNAc
How it was run: as §1

GalNAc(b1-4)GlcNAc = biological target: GalNAc(b1-4)GlcNAc
How it was run: as §1

Glc(a1-4)Glc = biological target: Glc(a1-4)Glc
How it was run: as §1

Glc(b1-4)Glc = biological target: Glc(b1-4)Glc
How it was run: as §1

[11] = biological target: GlcNAc(b1-3)[GlcNAc(b1-6)]Gal(b1-4)GlcNAc
How it was run: as §1

[12] = biological target: Man(a1-2)Man(a1-2)Man(a1-6)[Man(a1-3)]Man
How it was run: as §1

[13] = biological target: Man(a1-2)Man(a1-3)[Man(a1-2)Man(a1-6)]Man
How it was run: as §1

[14] = biological target: Man(a1-2)Man(a1-3)[Man(a1-2)Man(a1-6)]Man(a1-6)[Man(a1-2)Man(a1-2)Man(a1-3)]Man
How it was run: as §1

[15] = biological target: Man(a1-3)[Man(a1-6)]Man(a1-6)[Man(a1-2)Man(a1-3)]Man(b1-4)GlcNAc(b1-4)GlcNAc
How it was run: as §1

[16] = biological target: Man(a1-3)[Man(a1-6)]Man(a1-6)[Man(a1-3)]Man
How it was run: as §1

[17] = biological target: Neu5Ac(a2-3)Gal(b1-3)GalNAc(b1-4)[Neu5Ac(a2-3)]Gal(b1-4)Glc
How it was run: as §1

[18] = biological target: Neu5Ac(a2-3)Gal(b1-3)[Fuc(a1-4)]GlcNAc(b1-3)Gal(b1-4)[Fuc(a1-3)]GlcNAc
How it was run: as §1

[19] = biological target: Neu5Ac(a2-3)Gal(b1-4)[Fuc(a1-3)]GlcNAc(b1-3)Gal
How it was run: as §1

[20] = biological target: Neu5Ac(a2-3)Gal(b1-4)[Fuc(a1-3)]GlcNAc(b1-6)[Gal(b1-3)]GalNAc
How it was run: as §1

Neu5Ac(a2-6)Gal(b1-4)Glc = biological target: Neu5Ac(a2-6)Gal(b1-4)Glc
How it was run: as §1

[21] = biological target: Neu5Gc(a2-3)Gal(b1-3)[Fuc(a1-4)]GlcNAc
How it was run: as §1

B1: Surfactant Protein D (Human); Neck + Carbohydrate Recognition Domain (NCRD) (Homo sapiens) (protein)
chain: MLLFLLSALVLLTQPLGYLEAEMKTYSHRTMPSACTLVMCSSVESGLPGRDRDGREGPRGEKGDPGLPGAAGQAGMPGQAGPVGPKGDNGSVGEPGPKGDTGPSGPPGPPGVPGPAGREGALGKQGNIGPQGKPGPKGEAGPKGEVGAPGMQGSAGARGLAGPKGERGVPGERGVPGNTGAAGSAGAMGPQGSPGARGPPGLKGDKGIPGDKGAKGESGLPDVASLRQQVEALQGQVQHLQAAFSQYKKVELFPNGQSVGEKIFKTAQFVKPFTEAQLLCTQAGGQLASPRSAAENAALQQLVVAKNEAAFLSMTDSKTEGKFTYPTGESLVYSNWAPGEPNDDGGSEDCVEIFTNGKWNDRACGEARLVVCEF
glycan array binding signal (z-score) (Fuc(a1-2)Gal(b1-4)GlcNAc): -0.173 | glycan array binding signal (z-score) [1]: -0.151 | glycan array binding signal (z-score) [2]: -0.148 | glycan array binding signal (z-score) [3]: -0.151 | glycan array binding signal (z-score) (Fuc(a1-3)GlcNAc): -0.116 | glycan array binding signal (z-score) [4]: -0.176 | glycan array binding signal (z-score) [5]: -0.134 | glycan array binding signal (z-score) [6]: -0.17 | glycan array binding signal (z-score) [7]: -0.09 | glycan array binding signal (z-score) [8]: -0.175 | glycan array binding signal (z-score) [9]: -0.175 | glycan array binding signal (z-score) [10]: -0.173 | glycan array binding signal (z-score) (GalNAc(b1-4)GlcNAc): -0.165 | glycan array binding signal (z-score) (Glc(a1-4)Glc): -0.171 | glycan array binding signal (z-score) (Glc(b1-4)Glc): -0.16 | glycan array binding signal (z-score) [11]: -0.177 | glycan array binding signal (z-score) [12]: 8.57 | glycan array binding signal (z-score) [13]: 7.38 | glycan array binding signal (z-score) [14]: 8.69 | glycan array binding signal (z-score) [15]: 6.04 | glycan array binding signal (z-score) [16]: 6.52 | glycan array binding signal (z-score) [17]: -0.156 | glycan array binding signal (z-score) [18]: 0.451 | glycan array binding signal (z-score) [19]: -0.173 | glycan array binding signal (z-score) [20]: -0.015 | glycan array binding signal (z-score) (Neu5Ac(a2-6)Gal(b1-4)Glc): -0.17 | glycan array binding signal (z-score) [21]: -0.149
